Assay outcomes from PubChem BioAssay.
An excerpt weighted towards active compounds, which were near 0.9% of everything screened.
gsp antag – antagonists of gsp mutant (McCune-Albright syndrome); gsp-mutant cells, cAMP HTRF, 30 min; Potency, µM (highest dose often 76.9 µM), hits mostly inhibitors; 340,000 compounds, 0.4% hits; calls by dose curve; cell line not stated here;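 note: intracellular cAMP measured with PDE inhibitor Ro 20-1724 present during compound exposure; nearly all actives have a fitted effect of over 65% in size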
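Measurement of cellular cAMP by homogeneous time-resolved fluorescence following a 30 min compound exposure at 37C. The PDE inhibitor […] was present throughout; the assay buffer was DPBS with 0.05% BSA and 0.005% Tween 20.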
gsp agonist – activates gsp, the McCune-Albright syndrome mutation; gsp mutant cells, cAMP HTRF, 30 min; AID 624287; Potency, µM (highest dose often 76.9 µM), usual class: activators; 340,000 compounds, 0.13% hits; active = well fitted activation curve with a large enough effect; inconclusive = small, poorly fitted or top-dose-only effect, or another doubt; inactive = no such curve, though single readings can be large or run the other way; cell line not stated here;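 note: phosphodiesterase inhibitor Ro 20-1724 added with compounds to block cAMP breakdown; nearly all actives have a fitted effect of over 60% in size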
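Cells stably selected in G418 were plated at 2000/well, grown 16-24 hr, then given compounds in DMSO with the PDE inhibitor […] (300 uM solution added) for 30 min at 37C; cAMP was read by HTRF.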
RXFP1 ag – agonists of human relaxin receptor RXFP1; HEK293T-RXFP1 cAMP TR-FRET, 30 min; response scale: percent of porcine relaxin response, buffer zero; Potency, µM (top dose mostly 57.5 µM), usual class: activators; 370,000 compounds, 0.3% hits; active = well fitted activation curve with a large enough effect; inconclusive = small, poorly fitted or top-dose-only effect; note: nearly all actives have a fitted effect of over 60% in size
Target sequence (Q9HBX9 whole entry, looked up): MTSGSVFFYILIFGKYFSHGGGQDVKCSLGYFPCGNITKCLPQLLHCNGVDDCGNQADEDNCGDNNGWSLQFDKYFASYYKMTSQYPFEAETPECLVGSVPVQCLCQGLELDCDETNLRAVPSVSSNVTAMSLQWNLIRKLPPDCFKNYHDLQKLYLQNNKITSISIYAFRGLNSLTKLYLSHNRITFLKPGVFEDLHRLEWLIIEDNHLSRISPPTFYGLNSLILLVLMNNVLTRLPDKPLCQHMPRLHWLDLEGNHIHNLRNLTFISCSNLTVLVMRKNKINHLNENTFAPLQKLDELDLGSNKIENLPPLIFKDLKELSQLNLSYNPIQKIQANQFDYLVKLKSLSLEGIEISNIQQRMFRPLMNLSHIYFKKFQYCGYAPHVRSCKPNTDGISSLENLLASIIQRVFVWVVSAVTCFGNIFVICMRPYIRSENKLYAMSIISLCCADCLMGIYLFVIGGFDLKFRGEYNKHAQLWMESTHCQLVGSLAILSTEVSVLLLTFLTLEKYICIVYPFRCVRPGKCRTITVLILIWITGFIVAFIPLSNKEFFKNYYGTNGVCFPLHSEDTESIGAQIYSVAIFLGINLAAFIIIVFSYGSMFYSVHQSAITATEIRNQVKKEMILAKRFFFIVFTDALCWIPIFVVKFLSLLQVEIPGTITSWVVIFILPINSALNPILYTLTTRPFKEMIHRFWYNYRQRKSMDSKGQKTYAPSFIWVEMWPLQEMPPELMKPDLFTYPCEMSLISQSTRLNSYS
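HEK293 cells stably expressing RXFP1, treated 30 min at 37C with compounds plus PDE4 inhibitor Ro 20174; cAMP measured by HTRF TR-FRET. Normalized to buffer and 29 nM porcine relaxin; EC50 by Hill fit.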
RXFP1 antag – blocks the human relaxin receptor RXFP1; Q9HBX9; HEK293-RXFP1, relaxin-stimulated cAMP HTRF, 30 min; stronger effect = lower value; activity change, negative = inhibition, % at 57.5 µM; 350,000 compounds, 0.59% hits; AID 1259400;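 active = activity change of -60% or lower, but not beyond a set lower limit; inconclusive = change between -60% and -40%, or beyond the set limit; inactive = change above -40%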
Numbers stand for hits; i = inactive; ? = inconclusive; nt = no result shown; [ ] = remark or other dose.

SMILES	gsp antag	gsp agonist	RXFP1 ag	RXFP1 antag
O=C(Nc1ccc(S(=O)(=O)N2CCOCC2)cc1)c1cc(Cl)ccc1NS(=O)(=O)c1ccc(Cl)s1	nt	nt	nt	i
COc1ccc2cc(C#N)c(N3CCN(C(=O)c4ccccc4C)CC3)nc2c1	40µM	i	i	i
CNC(=O)C(C)c1ncc(C(F)(F)F)cc1Cl (configuration not stated)	i	i[15.4 µM]	i	i
CCCC(=O)Nc1ccc(O)c(C(C)=O)c1	nt	nt	nt	i
CCCOc1cccc(-c2nc3ccccc3c(=O)o2)c1	?	i[15.4 µM]	i	-84.5
Cc1oc2cc(Br)c(O)c(Br)c2c1-c1ccccc1	i	i[15.4 µM]	i	-100.6
CC(C)Cc1cc(C(=O)Nc2sc3c(c2C#N)CCCC3)no1	?	i	i	i
COc1ccc(CCNC(=O)CCn2c(=O)c3ccccc3n(CC(=O)Nc3cccc(C)c3)c2=O)cc1OC	nt	nt	i	nt
COc1ccc(CCNc2nc(C)nc3c2oc2ccccc23)cc1OC	39.8µM	i	i	?
Cc1ccc(C(C)C)c(OCC(=O)NCC2(N3CCOCC3)CCCCC2)c1	nt	nt	i	-111
Cc1nc2n(c(=O)c1CCN1CCC(C(=O)c3ccc(F)cc3)CC1)CCS2	nt	nt	nt	i
Cc1ccc(-c2cn(-c3cccc(Cl)c3)c(S(=O)(=O)CC(=O)Nc3ccccc3F)n2)cc1	nt	nt	i	-63.8
COc1ccc(NC(=O)CSc2ccc3nnc(-c4cccnc4)n3n2)cc1OC	i	?	18µM	i
COc1cc(/C=C(\C#N)c2nc3ccccc3s2)cc([N+](=O)[O-])c1O	?	i[15.4 µM]	i	i
Cc1cc(C)n(-c2nnc(Cl)c3ccccc23)n1	i	i	i	i
Cc1ccc(NC(=O)/C(C#N)=C/c2cc(C)n(-c3ccc(Br)cc3)c2C)cc1C	nt	nt	i	-63
O=C(Nc1ccccc1)c1ccc(=O)n(Cc2ccc(F)c(F)c2)c1	i	i	i	-62
Cc1c(CNC2CCCCC2)c(C(=O)O)c(C)n1Cc1c(F)cccc1Cl	nt	nt	i	i
O=C(CSc1nc2scc(-c3ccccc3)c2c(=O)[nH]1)NC1CCCCC1	nt	nt	i	nt
Nc1cc(=O)[nH]c(SC/C=C/c2ccccc2)n1	i	i	i	i
CN(CC(=O)NCc1ccc(F)cc1)S(=O)(=O)c1ccc2c(c1)n(C)c(=O)c(=O)n2C	i	i	i	i
CCc1nnc(NC(=O)c2nc(S(=O)(=O)Cc3ccccc3)ncc2Cl)s1	?	i[15.4 µM]	i	i
CCc1cccc(C)c1NC(=O)CSc1nnc(CCCOc2ccc(Cl)cc2Cl)n1C	10µM	i	i	i
COc1ccc2cc(C(=O)NCc3ccc4c(c3)CCN4C(=O)c3ccc(F)cc3)[nH]c2c1	nt	nt	i	i
O=C(O)c1ccc(Nc2nc3c(s2)CCCC3)cc1	i	10µM	i	i
SMILES	gsp antag	gsp agonist	RXFP1 ag	RXFP1 antag
CCOC(=O)c1sc2nc(NC(=O)C3CC3)sc2c1C	i	i	i	i
Cc1[nH]c2ccccc2c1NC(=O)CN1CCN(c2cccc(C(F)(F)F)c2)CC1	50.1µM	i	i	i
O=C1c2[nH]nc(-c3ccc(F)cc3)c2C(c2ccccc2F)N1c1ccccc1 (configuration not stated)	nt	nt	i	-68
Cc1sc2ncn(CC(=O)Nc3ccc(C(C)C)cc3)c(=O)c2c1S(=O)(=O)N1CCN(c2ncccn2)CC1	nt	nt	25.1µM	nt
CCCCn1c(N2CCC(Cc3ccccc3)CC2)nc2c1c(=O)[nH]c(=O)n2C	i	i	i	-90.2
N#Cc1c(N)nc2c3c(sc(=N)c2c1N)NC(=O)CC3c1ccccc1 (configuration not stated)	i	i	28µM	i
CCCOc1ccc(-c2nc3ccccc3c(=O)o2)cc1	nt	nt	i	nt
O=C(COC(=O)c1n[nH]c2ccccc12)Nc1ccccc1	nt	i[15.4 µM]	i	i
CC(Sc1ncnc2c1cnn2-c1ccccc1)C(=O)NCC1CCCO1 (configuration not stated)	i	i	i	i
COc1cccc2[nH]c(C(=O)NCc3ccc4c(c3)CCN4C(=O)c3ccc(F)cc3)cc12	nt	nt	i	-68
O=C(OCc1cc(=O)n2nc(C3CCCCC3)sc2n1)c1ccc(F)cc1	nt	nt	i	nt
O=C(Nc1cccc(-c2nc3ccccc3s2)c1)c1cccs1	22µM	i[15.4 µM]	i	i
Cc1ccc(N/C(N)=N/c2nc3c(c(=O)[nH]2)CCCC3)c(C)c1	i	i	i	i
CCCN(CCC)C(=O)Cn1c(=O)n(-c2cccc(C(F)(F)F)c2)c(=O)c2c(C)c(C)sc21	nt	nt	i	i
Clc1ccc(-c2noc(CSc3nnc(-c4ccncc4)n3-c3ccccc3)n2)cc1	31.6µM	i	i	i
COCCn1c(=N)c(C(=O)NCCc2ccc(OC)cc2)cc2c(=O)n3cccc(C)c3nc21	i	i	i	i
Cc1ccc(S(=O)(=O)CCC(=O)Nc2ccc(Br)cc2C)cc1	nt	nt	i	i
COc1ccc(CCn2c(=N)c(C(=O)NCC3CCCO3)cc3c(=O)n4cccc(C)c4nc32)cc1 (configuration not stated)	i	?	18µM	i
CCN1c2ccccc2-c2nc(SCC(=O)Nc3cccc(C(F)(F)F)c3)ncc2S1(=O)=O	nt	nt	i	i
O=C(NC(=S)Nc1ccc2oc(-c3ccncc3)nc2c1)c1ccccc1F	32µM	i	i	i
Cc1cccc(N2CCN(C(=O)c3ccc(CS(=O)c4cccc(Cl)c4)o3)CC2)c1C (configuration not stated)	nt	nt	i	i
COc1ccc2cc(CNCCOCCOCCNCc3ccc4cc(OC)ccc4c3)ccc2c1	i	i	nt	-89
COc1cc(C(=O)Nc2nc(-c3cc(C)ccc3C)c(C)s2)ccc1OCC(=O)Nc1ccc(F)cc1	i	?	31.6µM	i
O=C(CSc1ccc2nnc(-c3cccnc3)n2n1)Nc1ccccc1	i	?	16µM	i
Cc1ccc(F)cc1NC(=O)N1CCN(c2ccnc3cc(Cl)ccc23)CC1	35µM	i	i	i
SMILES	gsp antag	gsp agonist	RXFP1 ag	RXFP1 antag
Cc1cc(Cl)c(S(=O)(=O)NC2CCCC2)cc1OCC(=O)NC1CCCCC1	28µM	i	i	i
Cc1ccc(NC2=NCC(=O)N2C2CCCC2)cc1	i	?	i	i
COc1cc(-c2noc(-c3ccc(N4CCOCC4)c([N+](=O)[O-])c3)n2)cc(OC)c1OC	nt	nt	i	nt
Cc1cccc(C(=O)Nc2sc(C(=O)N3CCCC3)c(C)c2C#N)c1	31.6µM	i	i	i
COc1ccc(OC)c(CNC(=O)C(C)n2c(C)c3cnn(-c4ccccc4)c(=O)c3c2C)c1 (configuration not stated)	nt	nt	i	i
NNC(=S)Nc1cccc(-c2n[nH]c(=S)o2)c1	i	10µM	?	i
Cc1ccc(NC(=O)CCC(=O)N2Cc3ccccc3Oc3ncccc32)cc1Cl	nt	nt	i	i
CCCCn1c(=N)n(CCOc2ccc(C)cc2)c2ccccc21	i	i	i	-75.2
O=C1c2cccnc2C(=O)N1Cc1ccc(F)cc1S(=O)(=O)NCc1ccco1	i	?	25.1µM	i
C/C(=N\Nc1cc(C)nc(-c2ccccc2O)n1)c1ccccc1	i	i	i	i
